From the supplement of paper PMC6897291

Assays:
RIVA [1] = assay: growth inhibition by drug plus 177Lu-lilotomab satetraxetan (1 - RLU/untreated control) (fraction); higher = stronger inhibition; details: 177Lu-lilotomab satetraxetan 0.5 ug/ml
How it was run: (§1)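 With or without 18 h pretreatment by a radiolabelled anti-CD37 antibody conjugate (~600 MBq/mg; 0.5 µg/ml RIVA, 1 µg/ml U-2932), RIVA and U-2932 cells were washed and plated at 3,000 cells/well. Pre-printed compound doses were 10/100 nM for RIVA and 10/1,000 nM for U-2932. Growth inhibition uses RealTime-Glo RLU relative to the untreated no-drug wells. The calculation is 1 − RLU/mean of 48 such wells per plate, with reads daily from day 3 after 1 h at 37°C.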

U-2932 [2] = assay: growth inhibition by drug alone (1 - RLU/untreated control) (fraction); higher = stronger inhibition; details: 177Lu-lilotomab satetraxetan 0 ug/ml
How it was run: as §1

RIVA [3] = assay: as above; details: 177Lu-lilotomab satetraxetan 0 ug/ml
How it was run: as §1

U-2932 [4] = assay: growth inhibition by drug plus 177Lu-lilotomab satetraxetan (1 - RLU/untreated control) (fraction); higher = stronger inhibition; details: 177Lu-lilotomab satetraxetan 1 ug/ml
How it was run: as §1

SMILES	growth inhibition by drug plus 177Lu-lilotomab satetraxetan (RIVA [1]; 100 nM, time (day): 5)	growth inhibition by drug plus 177Lu-lilotomab satetraxetan (RIVA [1]; 100 nM, time (day): 6)	growth inhibition by drug alone (U-2932 [2]; 10 nM, time (day): 3)	growth inhibition by drug alone (U-2932 [2]; 10 nM, time (day): 4)	growth inhibition by drug alone (U-2932 [2]; 10 nM, time (day): 5)	growth inhibition by drug alone (U-2932 [2]; 10 nM, time (day): 6)	growth inhibition by drug alone (U-2932 [2]; 1000 nM, time (day): 3)	growth inhibition by drug alone (U-2932 [2]; 1000 nM, time (day): 4)	growth inhibition by drug alone (U-2932 [2]; 1000 nM, time (day): 5)	growth inhibition by drug alone (U-2932 [2]; 1000 nM, time (day): 6)	growth inhibition by drug alone (RIVA [3]; 10 nM, time (day): 3)	growth inhibition by drug alone (RIVA [3]; 10 nM, time (day): 4)	growth inhibition by drug alone (RIVA [3]; 10 nM, time (day): 5)	growth inhibition by drug alone (RIVA [3]; 10 nM, time (day): 6)	growth inhibition by drug alone (RIVA [3]; 100 nM, time (day): 3)	growth inhibition by drug alone (RIVA [3]; 100 nM, time (day): 4)	growth inhibition by drug alone (RIVA [3]; 100 nM, time (day): 5)	growth inhibition by drug alone (RIVA [3]; 100 nM, time (day): 6)	growth inhibition by drug plus 177Lu-lilotomab satetraxetan (U-2932 [4]; 10 nM, time (day): 3)	growth inhibition by drug plus 177Lu-lilotomab satetraxetan (U-2932 [4]; 10 nM, time (day): 4)	growth inhibition by drug plus 177Lu-lilotomab satetraxetan (U-2932 [4]; 10 nM, time (day): 5)	growth inhibition by drug plus 177Lu-lilotomab satetraxetan (U-2932 [4]; 10 nM, time (day): 6)	growth inhibition by drug plus 177Lu-lilotomab satetraxetan (U-2932 [4]; 1000 nM, time (day): 3)	growth inhibition by drug plus 177Lu-lilotomab satetraxetan (U-2932 [4]; 1000 nM, time (day): 4)	growth inhibition by drug plus 177Lu-lilotomab satetraxetan (U-2932 [4]; 1000 nM, time (day): 5)	growth inhibition by drug plus 177Lu-lilotomab satetraxetan (U-2932 [4]; 1000 nM, time (day): 6)	growth inhibition by drug plus 177Lu-lilotomab satetraxetan (RIVA [1]; 10 nM, time (day): 3)	growth inhibition by drug plus 177Lu-lilotomab satetraxetan (RIVA [1]; 10 nM, time (day): 4)	growth inhibition by drug plus 177Lu-lilotomab satetraxetan (RIVA [1]; 10 nM, time (day): 5)	growth inhibition by drug plus 177Lu-lilotomab satetraxetan (RIVA [1]; 10 nM, time (day): 6)	growth inhibition by drug plus 177Lu-lilotomab satetraxetan (RIVA [1]; 100 nM, time (day): 3)	growth inhibition by drug plus 177Lu-lilotomab satetraxetan (RIVA [1]; 100 nM, time (day): 4)
O=C(O)CCCc1ccccc1 [4-Phenylbutyrate]	0.507	0.511																														
C[C@]12CC[C@H](O)CC1=CC[C@@H]1[C@@H]2CC[C@]2(C)C(c3cccnc3)=CC[C@@H]12 [Abiraterone (CB-7598)]	0.407	0.425	0.158	0.102	-0.102	-0.0433	0.0352	-0.0224	-0.154	-0.164	-0.0346	-0.0301	-0.224	-0.618	-0.373	-0.274	-0.381	-0.72	0.0329	0.0754	0.164	0.196	-0.00601	0.0151	0.0665	0.163	0.487	0.574	0.591	0.595	0.305	0.41
Oc1cccc(-c2nc(N3CCOCC3)c3oc4ncccc4c3n2)c1	0.827	0.824	0.191	0.128	-0.0145	-0.0687	0.836	0.879	0.891	0.894	0.135	0.0735	0.0557	-0.0131	0.762	0.695	0.667	0.585	0.125	0.138	0.171	0.231	0.633	0.625	0.627	0.655	0.54	0.556	0.562	0.572	0.837	0.831
CC(C)[C@H](C(=O)Nc1ccc(C(=O)NO)cc1)c1ccccc1	0.937	0.94	0.0244	0.00418	-0.0183	-0.000531	0.96	0.964	0.973	0.98	-0.0258	-0.0463	-0.0451	-0.103	0.935	0.907	0.897	0.884	0.037	0.0315	0.0282	0.152	0.961	0.969	0.978	0.985	0.524	0.584	0.602	0.599	0.939	0.934
Cc1nc(-c2ccc(OCC(C)C)c(C#N)c2)sc1C(=O)O [Febuxostat (Uloric)]	0.463	0.45	0.06	0.0554	0.0252	-0.0354	0.00138	0.0444	-0.00425	-0.214	0.0707	0.00437	-0.101	-0.473	0.158	0.082	0.0362	-0.046	0.0457	0.0731	0.0564	0.0873	-0.0156	0.0704	0.0056	-0.0613	0.368	0.506	0.513	0.525	0.42	0.463
Nc1nc(F)nc2c1ncn2[C@@H]1O[C@H](CO)[C@@H](O)[C@@H]1O [Fludarabine (Fludara)]	0.573	0.585	0.0811	0.031	-0.102	-0.129	0.0221	0.000892	-0.0649	-0.0258	0.0792	0.0421	0.0106	-0.266	-0.264	-0.213	-0.187	-0.228	0.0486	0.0769	0.126	0.16	0.00481	0.105	0.131	0.185	0.546	0.58	0.591	0.585	0.504	0.553
Cc1ccc(C(=O)Nc2ccc(CN3CCN(C)CC3)c(C(F)(F)F)c2)cc1C#Cc1cnc2cccnn12	0.77	0.788	-0.0855	-0.101	-0.212	-0.304	0.619	0.711	0.699	0.718	-0.13	-0.226	-0.275	-0.383	0.59	0.607	0.6	0.53	-0.1	-0.0253	0.0155	0.0448	0.74	0.819	0.844	0.883	0.39	0.475	0.499	0.509	0.689	0.752
COc1cc2c(NC3CCN(C)CC3)nc(N3CCCN(C)CC3)nc2cc1OCCCN(C)C	0.453	0.469	0.0324	-0.0188	-0.094	-0.326	-0.0483	-0.0744	-0.125	-0.235	-0.117	-0.195	-0.474	-0.819	-0.568	-0.503	-0.528	-0.706	-0.0493	-0.0119	0.0125	0.00172	-0.0195	-0.0136	0.00791	0.0785	0.365	0.464	0.475	0.499	0.316	0.452
